In PubChem BioAssay AID588477 (NMMLSC, 2011):
Activity calls are given as the source filed them.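 Rule for the calls: active = valid curve fit with half-effect dose at most 10 µM and total binding change across doses of 30 points or more; inactive = the rest.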

Tested on: Rac wt
Test: inhibitors of Bodipy-GTP binding across eight GTPases, SAR follow-up, selectivity assay for Cdc42 probe extension project, biochemical, round 1 SAR, Mg buffer, multiplex flow cytometry (AID 588477)
Settings: GST-GTPase beads; series mostly up to 100 µM

outcome, inactive:
COc1ccc(C2CC(c3ccccc3)=NN2c2ccc(S(N)(=O)=O)cc2)cc1 (stereo not drawn)
NS(=O)(=O)c1ccc(N2N=C(c3ccccc3)CC2c2ccccc2)cc1 (stereo not drawn)
O=C(C#Cc1ccccc1)c1cccc([N+](=O)[O-])c1
